# Data: publication PMC11062922 (Nature Chemical Biology, 2023)
# How the values were obtained:
# BUB1 = test system: BUB1; set-up: species or system human, MV4-11 + K-562 + COLO205 + SK-N-BE2 + OVCAR-8; details: read-out: apparent Kd; compound concentrations: 100 nM and 1000 nM (sheet 'Samples'), CATDS: 2.1802873020005002E-2; n = 1
# CDC42BPA = test system: CDC42BPA; set-up: species or system human, MV4-11 + K-562 + COLO205 + SK-N-BE2 + OVCAR-8; details: read-out: apparent Kd; compound concentrations: 100 nM and 1000 nM (sheet 'Samples'), CATDS: 2.9689579346921902E-2; n = 1
# CDC42BPB = test system: CDC42BPB; set-up: species or system human, MV4-11 + K-562 + COLO205 + SK-N-BE2 + OVCAR-8; details: read-out: apparent Kd; compound concentrations: 100 nM and 1000 nM (sheet 'Samples'), CATDS: 2.9604428475736501E-2; n = 1
# CDC42BPG = test system: CDC42BPG; set-up: species or system human, MV4-11 + K-562 + COLO205 + SK-N-BE2 + OVCAR-8; details: read-out: apparent Kd; compound concentrations: 100 nM and 1000 nM (sheet 'Samples'), CATDS: 3.5199852415490701E-2; n = 1
# CDC7 = test system: CDC7; set-up: species or system human, MV4-11 + K-562 + COLO205 + SK-N-BE2 + OVCAR-8; details: read-out: apparent Kd; compound concentrations: 100 nM and 1000 nM (sheet 'Samples'), CATDS: 2.6746378417374699E-2; n = 1
# CDK4 = test system: CDK4; set-up: species or system human, MV4-11 + K-562 + COLO205 + SK-N-BE2 + OVCAR-8; details: read-out: apparent Kd; compound concentrations: 100 nM and 1000 nM (sheet 'Samples'), CATDS: 2.4664855297043799E-2; n = 1
# CLK4 = test system: CLK4; set-up: species or system human, MV4-11 + K-562 + COLO205 + SK-N-BE2 + OVCAR-8; details: read-out: apparent Kd; compound concentrations: 100 nM and 1000 nM (sheet 'Samples'), CATDS: 2.52027212323017E-2; n = 1
# DYRK1A = test system: DYRK1A; set-up: species or system human, MV4-11 + K-562 + COLO205 + SK-N-BE2 + OVCAR-8; details: read-out: apparent Kd; compound concentrations: 100 nM and 1000 nM (sheet 'Samples'), CATDS: 2.7886290868283401E-2; n = 1
# GSK3A = test system: GSK3A; set-up: species or system human, MV4-11 + K-562 + COLO205 + SK-N-BE2 + OVCAR-8; details: read-out: apparent Kd; compound concentrations: 100 nM and 1000 nM (sheet 'Samples'), CATDS: 3.2478486549428802E-2; n = 1
# GSK3B = test system: GSK3B; set-up: species or system human, MV4-11 + K-562 + COLO205 + SK-N-BE2 + OVCAR-8; details: read-out: apparent Kd; compound concentrations: 100 nM and 1000 nM (sheet 'Samples'), CATDS: 2.76286010769239E-2; n = 1
# NNT = test system: NNT; set-up: species or system human, MV4-11 + K-562 + COLO205 + SK-N-BE2 + OVCAR-8; details: read-out: apparent Kd; compound concentrations: 100 nM and 1000 nM (sheet 'Samples'), CATDS: 2.2589714418096801E-2; n = 1
# PIM1 = test system: PIM1; set-up: species or system human, MV4-11 + K-562 + COLO205 + SK-N-BE2 + OVCAR-8; details: read-out: apparent Kd; compound concentrations: 100 nM and 1000 nM (sheet 'Samples'), CATDS: 3.4638112150075201E-2; n = 1
# PKN1 = test system: PKN1; set-up: species or system human, MV4-11 + K-562 + COLO205 + SK-N-BE2 + OVCAR-8; details: read-out: apparent Kd; compound concentrations: 100 nM and 1000 nM (sheet 'Samples'), CATDS: 6.9293964383533801E-2; n = 1
# PKN2 = test system: PKN2; set-up: species or system human, MV4-11 + K-562 + COLO205 + SK-N-BE2 + OVCAR-8; details: read-out: apparent Kd; compound concentrations: 100 nM and 1000 nM (sheet 'Samples'), CATDS: 0.13828274878435901; n = 1
# PKN3 = test system: PKN3; set-up: species or system human, MV4-11 + K-562 + COLO205 + SK-N-BE2 + OVCAR-8; details: read-out: apparent Kd; compound concentrations: 100 nM and 1000 nM (sheet 'Samples'), CATDS: 2.6445492378014E-2; n = 1
# PRKACA = test system: PRKACA; set-up: species or system human, MV4-11 + K-562 + COLO205 + SK-N-BE2 + OVCAR-8; details: read-out: apparent Kd; compound concentrations: 100 nM and 1000 nM (sheet 'Samples'), CATDS: 2.2371204771335199E-2; n = 1
# PRKCA = test system: PRKCA; set-up: species or system human, MV4-11 + K-562 + COLO205 + SK-N-BE2 + OVCAR-8; details: read-out: apparent Kd; compound concentrations: 100 nM and 1000 nM (sheet 'Samples'), CATDS: 3.9494099322939E-2; n = 1
# PRKCB = test system: PRKCB; set-up: species or system human, MV4-11 + K-562 + COLO205 + SK-N-BE2 + OVCAR-8; details: read-out: apparent Kd; compound concentrations: 100 nM and 1000 nM (sheet 'Samples'), CATDS: 4.76963750103866E-2; n = 1
# PRKCD = test system: PRKCD; set-up: species or system human, MV4-11 + K-562 + COLO205 + SK-N-BE2 + OVCAR-8; details: read-out: apparent Kd; compound concentrations: 100 nM and 1000 nM (sheet 'Samples'), CATDS: 6.0948363535237499E-2; n = 1
# PRKCI = test system: PRKCI; set-up: species or system human, MV4-11 + K-562 + COLO205 + SK-N-BE2 + OVCAR-8; details: read-out: apparent Kd; compound concentrations: 100 nM and 1000 nM (sheet 'Samples'), CATDS: 3.5414471461485103E-2; n = 1
# PRKCQ = test system: PRKCQ; set-up: species or system human, MV4-11 + K-562 + COLO205 + SK-N-BE2 + OVCAR-8; details: read-out: apparent Kd; compound concentrations: 100 nM and 1000 nM (sheet 'Samples'), CATDS: 2.3037545247832199E-2; n = 1
# PRKG1 = test system: PRKG1; set-up: species or system human, MV4-11 + K-562 + COLO205 + SK-N-BE2 + OVCAR-8; details: read-out: apparent Kd; compound concentrations: 100 nM and 1000 nM (sheet 'Samples'), CATDS: 3.8596421043345E-2; n = 1
# PRKX;PRKY = test system: PRKX;PRKY; set-up: species or system human, MV4-11 + K-562 + COLO205 + SK-N-BE2 + OVCAR-8; details: read-out: apparent Kd; compound concentrations: 100 nM and 1000 nM (sheet 'Samples'), CATDS: 4.0324961931199298E-2; n = 1
# Q6ZSR9 = Q6ZSR9 (human, UniProt Q6ZSR9); set-up: species or system MV4-11 + K-562 + COLO205 + SK-N-BE2 + OVCAR-8; details: read-out: apparent Kd; compound concentrations: 100 nM and 1000 nM (sheet 'Samples'), CATDS: 2.23637013148167E-2; n = 1
# ROCK1 = test system: ROCK1; set-up: species or system human, MV4-11 + K-562 + COLO205 + SK-N-BE2 + OVCAR-8; details: read-out: apparent Kd; compound concentrations: 100 nM and 1000 nM (sheet 'Samples'), CATDS: 0.20486846489085001; n = 1
# ROCK2 = test system: ROCK2; set-up: species or system human, MV4-11 + K-562 + COLO205 + SK-N-BE2 + OVCAR-8; details: read-out: apparent Kd; compound concentrations: 100 nM and 1000 nM (sheet 'Samples'), CATDS: 0.25564914108925302; n = 1
# RPS6KA3 = test system: RPS6KA3; set-up: species or system human, MV4-11 + K-562 + COLO205 + SK-N-BE2 + OVCAR-8; details: read-out: apparent Kd; compound concentrations: 100 nM and 1000 nM (sheet 'Samples'), CATDS: 2.2411381111350701E-2; n = 1
# RPS6KA4 = test system: RPS6KA4; set-up: species or system human, MV4-11 + K-562 + COLO205 + SK-N-BE2 + OVCAR-8; details: read-out: apparent Kd; compound concentrations: 100 nM and 1000 nM (sheet 'Samples'), CATDS: 2.93060004016619E-2; n = 1
# RPS6KA5 = test system: RPS6KA5; set-up: species or system human, MV4-11 + K-562 + COLO205 + SK-N-BE2 + OVCAR-8; details: read-out: apparent Kd; compound concentrations: 100 nM and 1000 nM (sheet 'Samples'), CATDS: 7.09289008095534E-2; n = 1
# RPS6KB1 = test system: RPS6KB1; set-up: species or system human, MV4-11 + K-562 + COLO205 + SK-N-BE2 + OVCAR-8; details: read-out: apparent Kd; compound concentrations: 100 nM and 1000 nM (sheet 'Samples'), CATDS: 3.4363243173278199E-2; n = 1
# Q6ZSR9, sequence (Q6ZSR9 whole entry, looked up): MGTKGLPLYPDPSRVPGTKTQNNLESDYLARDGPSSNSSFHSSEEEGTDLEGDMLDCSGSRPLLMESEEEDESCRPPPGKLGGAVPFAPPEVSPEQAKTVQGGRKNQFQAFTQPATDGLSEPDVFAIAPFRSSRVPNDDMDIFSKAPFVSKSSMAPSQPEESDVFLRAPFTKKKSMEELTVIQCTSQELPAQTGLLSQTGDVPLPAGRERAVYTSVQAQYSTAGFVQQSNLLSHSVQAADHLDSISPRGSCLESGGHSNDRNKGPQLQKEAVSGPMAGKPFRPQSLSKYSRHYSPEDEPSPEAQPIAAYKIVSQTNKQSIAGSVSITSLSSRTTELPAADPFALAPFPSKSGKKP
compound,measurement,setting,value
CCn1c(-c2nonc2N)nc2cncc(C(=O)NCCNC)c21 [GW876790X],potency estimated from few doses,BUB1,2400 nM
same,potency estimated from few doses,CDC42BPA,783 nM
same,potency estimated from few doses,CDC42BPB,790 nM
same,potency estimated from few doses,CDC42BPG,498 nM
same,potency estimated from few doses,CDC7,1080 nM
same,potency estimated from few doses,CDK4,1430 nM
same,potency estimated from few doses,CLK4,1320 nM
same,potency estimated from few doses,DYRK1A,944 nM
same,potency estimated from few doses,GSK3A,612 nM
same,potency estimated from few doses,GSK3B,971 nM
same,potency estimated from few doses,NNT,2030 nM
same,potency estimated from few doses,PIM1,519 nM
same,potency estimated from few doses,PKN1,118 nM
same,potency estimated from few doses,PKN2,35.1 nM
same,potency estimated from few doses,PKN3,1120 nM
same,potency estimated from few doses,PRKACA,2120 nM
same,potency estimated from few doses,PRKCA,378 nM
same,potency estimated from few doses,PRKCB,249 nM
same,potency estimated from few doses,PRKCD,152 nM
same,potency estimated from few doses,PRKCI,491 nM
same,potency estimated from few doses,PRKCQ,1870 nM
same,potency estimated from few doses,PRKG1,399 nM
same,potency estimated from few doses,PRKX;PRKY,361 nM
same,potency estimated from few doses,Q6ZSR9,2130 nM
same,potency estimated from few doses,ROCK1,19.1 nM
same,potency estimated from few doses,ROCK2,13.9 nM
same,potency estimated from few doses,RPS6KA3,2110 nM
same,potency estimated from few doses,RPS6KA4,813 nM
same,potency estimated from few doses,RPS6KA5,113 nM
same,potency estimated from few doses,RPS6KB1,529 nM
